Of roughly 7,900 targets only a part is listed; those with a hit were picked by preference. About 0.6% of all pairs of compound and target were hits. A number with no mark means an inactive call.

Results on 17 targets are retold here after the supplement of paper PMC10849652.

UniProt P52294, sequence (P52294 whole entry, looked up): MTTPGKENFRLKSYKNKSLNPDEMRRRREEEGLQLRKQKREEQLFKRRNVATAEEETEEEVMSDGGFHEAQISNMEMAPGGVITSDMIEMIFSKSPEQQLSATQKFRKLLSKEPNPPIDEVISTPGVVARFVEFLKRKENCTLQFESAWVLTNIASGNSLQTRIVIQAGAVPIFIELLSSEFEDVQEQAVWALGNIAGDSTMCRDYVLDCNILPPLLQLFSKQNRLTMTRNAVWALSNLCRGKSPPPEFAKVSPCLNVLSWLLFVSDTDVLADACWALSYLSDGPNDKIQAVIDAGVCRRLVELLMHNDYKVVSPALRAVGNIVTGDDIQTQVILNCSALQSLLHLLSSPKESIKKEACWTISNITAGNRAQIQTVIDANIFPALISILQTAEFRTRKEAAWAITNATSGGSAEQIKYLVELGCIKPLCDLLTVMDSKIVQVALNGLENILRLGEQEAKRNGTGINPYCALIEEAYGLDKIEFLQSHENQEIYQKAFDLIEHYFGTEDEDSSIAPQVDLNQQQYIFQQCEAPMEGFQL
UniProt P29966, sequence (P29966 whole entry, looked up): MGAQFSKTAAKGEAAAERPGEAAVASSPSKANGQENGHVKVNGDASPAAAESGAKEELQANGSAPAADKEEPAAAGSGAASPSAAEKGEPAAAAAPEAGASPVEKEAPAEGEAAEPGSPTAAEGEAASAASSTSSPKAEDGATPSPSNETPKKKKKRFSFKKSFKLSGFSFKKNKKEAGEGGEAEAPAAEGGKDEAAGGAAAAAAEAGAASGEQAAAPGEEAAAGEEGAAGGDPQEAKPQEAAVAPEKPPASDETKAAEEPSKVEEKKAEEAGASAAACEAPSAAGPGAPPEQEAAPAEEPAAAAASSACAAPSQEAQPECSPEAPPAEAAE
UniProt Q7L2J0, sequence (Q7L2J0 whole entry, looked up): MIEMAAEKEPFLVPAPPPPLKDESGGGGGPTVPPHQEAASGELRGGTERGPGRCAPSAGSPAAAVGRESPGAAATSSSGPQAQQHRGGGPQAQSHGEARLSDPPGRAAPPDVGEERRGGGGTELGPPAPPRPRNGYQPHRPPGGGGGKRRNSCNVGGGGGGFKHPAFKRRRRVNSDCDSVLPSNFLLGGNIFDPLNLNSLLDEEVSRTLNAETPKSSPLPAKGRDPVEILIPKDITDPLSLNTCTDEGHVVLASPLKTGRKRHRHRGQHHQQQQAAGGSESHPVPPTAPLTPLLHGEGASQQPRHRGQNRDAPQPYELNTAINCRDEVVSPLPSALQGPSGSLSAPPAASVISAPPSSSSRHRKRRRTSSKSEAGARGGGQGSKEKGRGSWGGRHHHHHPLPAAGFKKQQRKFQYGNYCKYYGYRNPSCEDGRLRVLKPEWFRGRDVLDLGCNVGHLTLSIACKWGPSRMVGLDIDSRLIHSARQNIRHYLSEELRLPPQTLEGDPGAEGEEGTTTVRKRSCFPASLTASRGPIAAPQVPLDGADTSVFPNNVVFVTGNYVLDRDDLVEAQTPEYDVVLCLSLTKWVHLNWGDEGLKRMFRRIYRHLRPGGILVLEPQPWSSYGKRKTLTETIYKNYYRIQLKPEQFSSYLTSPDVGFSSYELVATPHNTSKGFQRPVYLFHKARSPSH
UniProt Q9NQ29, sequence (Q9NQ29 whole entry, looked up): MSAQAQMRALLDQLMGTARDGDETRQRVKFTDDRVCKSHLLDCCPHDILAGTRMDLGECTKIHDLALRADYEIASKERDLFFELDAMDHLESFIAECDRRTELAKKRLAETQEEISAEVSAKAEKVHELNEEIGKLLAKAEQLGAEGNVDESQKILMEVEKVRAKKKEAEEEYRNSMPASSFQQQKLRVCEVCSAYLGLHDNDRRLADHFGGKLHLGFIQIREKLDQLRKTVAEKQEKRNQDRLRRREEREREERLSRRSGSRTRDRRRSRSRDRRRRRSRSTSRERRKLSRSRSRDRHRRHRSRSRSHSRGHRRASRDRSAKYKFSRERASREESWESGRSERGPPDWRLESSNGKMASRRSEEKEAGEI
UniProt Q8IVT5, sequence (Q8IVT5 whole entry, looked up): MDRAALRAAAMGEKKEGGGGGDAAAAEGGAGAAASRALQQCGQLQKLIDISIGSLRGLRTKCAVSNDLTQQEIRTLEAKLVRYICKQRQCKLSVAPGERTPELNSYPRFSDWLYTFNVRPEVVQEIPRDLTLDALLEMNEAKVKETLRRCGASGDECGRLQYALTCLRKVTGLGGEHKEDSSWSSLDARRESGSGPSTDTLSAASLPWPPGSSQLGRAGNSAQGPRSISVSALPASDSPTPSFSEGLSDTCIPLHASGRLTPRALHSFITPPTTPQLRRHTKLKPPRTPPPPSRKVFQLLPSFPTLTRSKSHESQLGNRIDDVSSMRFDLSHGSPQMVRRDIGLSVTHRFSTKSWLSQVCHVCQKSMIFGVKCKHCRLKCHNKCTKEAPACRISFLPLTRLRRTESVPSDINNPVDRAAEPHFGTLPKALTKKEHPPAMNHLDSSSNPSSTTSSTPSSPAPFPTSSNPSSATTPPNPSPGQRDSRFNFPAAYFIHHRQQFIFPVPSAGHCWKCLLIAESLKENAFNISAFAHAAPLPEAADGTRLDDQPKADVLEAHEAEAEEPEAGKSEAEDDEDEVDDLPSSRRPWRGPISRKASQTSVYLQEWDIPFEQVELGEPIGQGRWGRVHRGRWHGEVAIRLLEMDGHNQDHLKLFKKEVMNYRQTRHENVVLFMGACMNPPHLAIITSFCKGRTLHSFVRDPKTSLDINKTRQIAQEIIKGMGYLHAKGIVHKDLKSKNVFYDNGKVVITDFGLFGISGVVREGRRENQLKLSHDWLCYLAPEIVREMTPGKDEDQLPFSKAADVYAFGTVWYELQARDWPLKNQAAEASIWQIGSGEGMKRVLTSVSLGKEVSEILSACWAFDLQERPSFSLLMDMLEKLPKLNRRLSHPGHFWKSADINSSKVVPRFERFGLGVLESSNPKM
UniProt Q99661, sequence (Q99661 whole entry, looked up): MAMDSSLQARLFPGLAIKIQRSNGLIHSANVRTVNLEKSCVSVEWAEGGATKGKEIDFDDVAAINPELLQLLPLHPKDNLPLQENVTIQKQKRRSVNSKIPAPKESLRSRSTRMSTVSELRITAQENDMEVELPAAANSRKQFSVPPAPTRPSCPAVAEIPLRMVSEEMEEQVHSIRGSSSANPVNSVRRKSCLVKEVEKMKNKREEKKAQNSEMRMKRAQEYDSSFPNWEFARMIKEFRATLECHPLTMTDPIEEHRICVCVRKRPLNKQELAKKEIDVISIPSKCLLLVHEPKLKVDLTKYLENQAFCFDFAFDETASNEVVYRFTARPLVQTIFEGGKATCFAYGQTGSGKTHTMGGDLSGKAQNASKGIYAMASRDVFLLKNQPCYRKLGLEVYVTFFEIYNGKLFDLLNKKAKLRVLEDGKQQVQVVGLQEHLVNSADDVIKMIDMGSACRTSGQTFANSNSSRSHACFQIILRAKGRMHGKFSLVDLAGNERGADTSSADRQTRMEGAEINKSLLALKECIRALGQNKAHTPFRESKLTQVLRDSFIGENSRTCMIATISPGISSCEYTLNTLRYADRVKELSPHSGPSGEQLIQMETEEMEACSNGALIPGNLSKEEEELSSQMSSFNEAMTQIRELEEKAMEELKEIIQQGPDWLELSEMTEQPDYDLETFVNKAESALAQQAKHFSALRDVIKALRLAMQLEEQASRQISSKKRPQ
UniProt O95232, sequence (O95232 whole entry, looked up): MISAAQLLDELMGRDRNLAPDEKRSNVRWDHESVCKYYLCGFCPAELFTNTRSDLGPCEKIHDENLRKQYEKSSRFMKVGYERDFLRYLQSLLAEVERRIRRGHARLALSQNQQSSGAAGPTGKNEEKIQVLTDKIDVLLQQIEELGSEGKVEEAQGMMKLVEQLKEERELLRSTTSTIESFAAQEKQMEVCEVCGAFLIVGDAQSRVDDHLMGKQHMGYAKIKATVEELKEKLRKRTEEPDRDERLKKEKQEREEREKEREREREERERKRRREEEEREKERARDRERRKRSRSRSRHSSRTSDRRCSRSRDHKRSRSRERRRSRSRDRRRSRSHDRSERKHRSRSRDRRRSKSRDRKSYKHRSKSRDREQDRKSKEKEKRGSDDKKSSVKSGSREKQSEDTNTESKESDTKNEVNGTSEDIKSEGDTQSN
UniProt P32019, sequence (P32019 whole entry, looked up): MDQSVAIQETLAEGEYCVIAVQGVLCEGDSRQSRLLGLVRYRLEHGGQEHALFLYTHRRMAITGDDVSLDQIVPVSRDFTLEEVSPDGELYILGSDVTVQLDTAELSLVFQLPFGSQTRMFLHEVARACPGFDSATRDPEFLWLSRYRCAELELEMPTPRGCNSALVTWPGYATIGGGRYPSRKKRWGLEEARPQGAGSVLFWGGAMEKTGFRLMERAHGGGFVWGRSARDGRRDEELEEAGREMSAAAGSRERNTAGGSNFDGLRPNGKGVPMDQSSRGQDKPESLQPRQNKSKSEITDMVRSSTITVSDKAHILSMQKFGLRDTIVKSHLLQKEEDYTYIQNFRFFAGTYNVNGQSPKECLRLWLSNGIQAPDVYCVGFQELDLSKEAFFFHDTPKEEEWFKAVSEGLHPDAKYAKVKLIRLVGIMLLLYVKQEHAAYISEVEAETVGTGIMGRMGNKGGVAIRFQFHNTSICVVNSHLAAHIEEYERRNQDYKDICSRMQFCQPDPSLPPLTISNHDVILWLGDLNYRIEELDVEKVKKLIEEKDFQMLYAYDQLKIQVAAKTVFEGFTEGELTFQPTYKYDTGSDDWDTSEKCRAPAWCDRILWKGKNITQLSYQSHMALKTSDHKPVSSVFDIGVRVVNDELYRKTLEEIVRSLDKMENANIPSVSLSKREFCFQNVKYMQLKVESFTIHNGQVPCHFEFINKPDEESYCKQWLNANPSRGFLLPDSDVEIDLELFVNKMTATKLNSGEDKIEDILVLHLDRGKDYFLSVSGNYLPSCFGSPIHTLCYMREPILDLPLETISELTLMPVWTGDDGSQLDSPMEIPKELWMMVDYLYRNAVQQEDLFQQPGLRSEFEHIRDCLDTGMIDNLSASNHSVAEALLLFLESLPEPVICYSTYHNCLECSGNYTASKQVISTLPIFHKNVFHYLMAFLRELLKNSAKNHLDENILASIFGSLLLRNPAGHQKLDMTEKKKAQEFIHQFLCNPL

Compound in this test: Cc1cc(Nc2cc(N3CCN(C)CC3)nc(Sc3ccc(NC(=O)C4CC4)cc3)n2)n[nH]1 [tozasertib]
As to the kind of experiment: log2 fold change, soluble protein after heating vs DMSO (PISA); higher = thermal stabilisation; K562 cells, 10 uM, 30 min; active = over 0.2 and 3.5 SD of the protein, either way, in both replicates (recomputed). The gist of the method: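 Aliquots of K562 cells (2×10^6 cells/mL) treated with 10 μM compound for 30 min were heated for 3 min over 48°C-58°C. After pooling and extraction in PBS with 0.5% NP-40 at 4°C, soluble protein from a 21,000xg, 90 min spin was quantified by TMTpro 16plex LC-MS/MS with channel sums equalised. Thermal stability is expressed against control samples, from duplicates, as a log2 fold change.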
LARP1 (UniProt Q6PKG0): the log2 fold change is -0.001.

On to MEPCE (UniProt Q7L2J0), for which the log2 fold change was 0.094.

Regarding MAD2L1 (UniProt Q13257), the log2 fold change is 0.101.

As for KCTD2 (UniProt Q14681), the log2 fold change is -0.116.

On to LYPLA2 (UniProt O95372), for which the log2 fold change is 0.056.

Consider INPP5B (UniProt P32019), for which the log2 fold change was 0.151.

Regarding IPO11 isoform 2 (UniProt Q9UI26), the log2 fold change was 0.025.

Take MARCKS (UniProt P29966): the log2 fold change is -0.068.

In the case of KIF2C (UniProt Q99661), the log2 fold change was -0.035.

In the case of LPCAT3 (UniProt Q6P1A2), the log2 fold change was -0.027.

For KTN1 (UniProt Q86UP2), the log2 fold change is -0.007.

MIF (UniProt P14174): the log2 fold change was -0.019.

With LUC7L3 (UniProt O95232), the log2 fold change is 0.011.

As for LUC7L (UniProt Q9NQ29), the log2 fold change is 0.06.

In the case of KPNA1 (UniProt P52294), the log2 fold change is 0.075.

In the case of KSR1 (UniProt Q8IVT5), the log2 fold change is -0.221.

As to MAP2K2 (UniProt P36507), the log2 fold change was -0.041.
